# Results published in PubChem BioAssay.
# Active and inactive are the calls of the source.
# What was measured:
# [1] = A549 cell viability effects, profiling panel, calcein-AM fluorescence, 48 h, basal (AID 1162); details: higher = more signal
# [2] = adipocyte viability effects, profiling panel, cell-based, 3T3-L1 adipocytes, calcein-AM fluorescence, 48 h, basal (AID 1163); details: 3T3-L1 adipocytes viability, higher = more signal
# [3] = HepG2 cell viability effects, profiling panel, calcein-AM fluorescence, 48 h, basal (AID 1164); details: higher = more signal
# [4] = MM1S cell viability effects, profiling panel, calcein-AM fluorescence, 48 h, basal (AID 1165); details: higher = more signal;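 note: viability of MM1S multiple myeloma cells under basal unstimulated conditions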
# [5] = basal RPMI8226 viability, no added stimulus, profiling panel, cell-based, calcein-AM fluorescence, 48 h, PK04 Diversity Set (AID 1166); details: RPMI8226 myeloma viability, higher = more signal;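 note: cells grown under basal conditions without added stimulus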
# [6] = basal HepG2 mitochondrial membrane potential changes, profiling panel, cell-based, JC-1 fluorescence, 24 h, 100 nL compound (AID 1167); details: higher = more signal
# [7] = basal 3T3-L1 adipocyte mitochondrial potential changes, profiling panel, cell-based, JC-1 fluorescence, 3T3-L1 adipocytes, 24 h, 100 nL compound (AID 1168); details: JC-1 mitochondrial fluorescence, higher = more signal, called active from +8 up or from −8 down
# [8] = basal RPMI8226 mitochondrial membrane potential changes, profiling panel, cell-based, JC-1 fluorescence, 24 h, 100 nL compound (AID 1169); details: RPMI8226 myeloma, JC-1 mitochondrial potential fluorescence, higher = more signal
# [9] = basal MM1S mitochondrial membrane potential changes, profiling panel, cell-based, JC-1 fluorescence, 24 h, 100 nL compound (AID 1170); details: higher = more signal
# [10] = A549 lung cancer cell viability effects, profiling panel, resazurin fluorescence, 24 h, PK04 Diversity Set (AID 1171); details: higher = more signal, called active from +8 up or from −8 down
# Note: test concentration not given here.
Structure (SMILES),z-score [1],z-score [2],z-score [3],z-score [4],z-score [5],z-score [6],z-score [7],z-score [8],z-score [9],z-score [10]
CC(C)(C)OC(=O)CC[C@]1(C(=O)NCC(O)CO)N=C(c2ccc(OCCCO)cc2)O[C@H]1c1ccccc1N=[N+]=[N-] (stereo not given in full),0.0239,0.809,0.324,-0.312,-0.198,0.0858,2.2 (inactive),-0.832,-0.591,0.35 (inactive)
CC(C)(C)N1CC=CC23O[C@@H]4C=CCCOC(=O)C4[C@H]2C(=O)N(CCCCCCO)[C@@H]3C1=O (stereo not given in full),0.0905,-2.98,0.952,1.35,0.229,0.212,-0.501 (inactive),-0.0402,-0.516,-0.523 (inactive)
COC(=O)C1(Cc2ccccc2)C=C2C(=C(C)C(=O)C2C)CN1 (stereo not given),-0.865,0.45,0.159,0.232,0.213,-0.237,-0.046 (inactive),0.151,-0.762,-1.21 (inactive)
COc1ccc([Si](C)(C)[C@H]2[C@H](CCO)O[C@@]3(C(=O)N(Cc4cccc(N5C(=O)c6ccccc6Oc6ccccc65)c4)c4ccccc43)[C@@H]2C)cc1,-1.24,0.508,-4.22,-2.87,-4.3,-0.19,2.27 (inactive),-1.03,-1.84,-2.25 (inactive)
C=C(CCCC)/C(=C/C[C@H](OC(C)=O)c1cccc(OCCO)c1)c1cnc2ccccc2c1,0.955,1.16,0.301,-3.13,-1.26,1.86,0.0664 (inactive),-0.205,-0.209,0.395 (inactive)
COC(=O)[C@]1(Cc2ccccc2)N=C(c2ccc(OCCCO)cc2)O[C@@H]1c1ccccc1CN=[N+]=[N-],-3.63,0.748,-5.37,-3.55,-3.97,-2.4,-0.876 (inactive),-1.12,-1.34,-4.59 (inactive)
Cc1ccc(S[C@]2(C(=O)NC(C)C)CC(=O)N(C3CCCCC3)[C@@H]2c2ccc(CO)cc2I)cc1,-0.0909,0.0617,-0.938,-2.07,-2.68,1.06,-0.0605 (inactive),-0.351,-1.12,0.81 (inactive)
C#CCN1[C@@H](Cc2ccccc2)C(=O)O[C@H](Cc2ccccc2)[C@@H]1/C=C/C1CC1,-0.589,-0.488,0.196,-2,-2.16,2.46,-0.693 (inactive),-0.812,0.4,3.08 (inactive)
C=CCC(OC(C)=O)[C@@H]1[C@@H](N(Cc2cccc3ccccc23)C(=O)Cc2ccc(OC)cc2)c2cc(OCCCO)ccc2N1C(=O)c1ccc2ccccc2c1 (stereo not given in full),1.19,2.02,0.692,0.357,1.19,2.55,0.443 (inactive),0.066,0.433,0.445 (inactive)
COc1ccc(CCNC(=O)[C@@H]2c3ccccc3C(=O)N(Cc3ccccc3OC)[C@H]2c2ccc(CO)cc2)cc1,0.41,-0.219,-0.147,-0.147,0.245,1.22,-0.822 (inactive),-0.167,-0.42,1.58 (inactive)
Cc1ccc(S[C@]2(C(=O)NCC(F)(F)F)CC(=O)N(Cc3ccccc3C(F)(F)F)[C@@H]2c2ccc(CO)cc2)cc1,-0.859,0.0909,-0.768,-1.04,0.0646,-0.523,0.0107 (inactive),0.0145,-0.594,0.413 (inactive)
O=C1OCCC=C[C@H]2OC34C=CCN(c5ccc6ccccc6c5)C(=O)[C@H]3N(CCO)C(=O)[C@@H]4C12 (stereo not given in full),0.327,-0.423,0.0955,0.508,0.037,-0.409,-0.502 (inactive),0.122,0.611,-0.751 (inactive)
NC(=O)N1C(=O)C2C(C1=O)C1C=C(CCCO)C2C(c2ccc(CN3CCCC3)cc2)N1Cc1cc2c(cc1Br)OCO2 (stereo not given),-1.05,0.201,-0.623,-0.0321,0.124,-0.595,-0.472 (inactive),0.159,0.322,-0.855 (inactive)
O=C(O)[C@H](Cc1ccccc1)n1cc(C2(O)CCCCC2)nn1,-0.53,-1.54,0.105,-0.364,-0.361,-1.14,-0.569 (inactive),0.791,-0.417,0.0465 (inactive)
COC(=O)C(CC#Cc1ccc2c(c1)[C@]1(C(=O)N2)[C@H](c2ccccc2OCCO)N2[C@H](c3ccccc3)[C@H](c3ccccc3)OC(=O)[C@H]2[C@@H]1C(=O)N1CCc2cc(OC)c(OC)cc2C1)C(=O)OC,0.734,-0.19,2.08,0.857,-0.0217,-0.112,2.3 (inactive),-0.941,-1.47,-0.63 (inactive)
O=C1O[C@@H](c2ccccc2)[C@@H](c2ccccc2)N2[C@@H](c3ccccc3OCCO)[C@]3(C(=O)Nc4ccc(C#CCCO)cc43)[C@@H](C(=O)NC[C@H](O)c3ccccc3)[C@H]12,-0.31,0.323,0.997,0.16,-0.0269,-1.16,0.00583 (inactive),-0.471,-0.596,0.682 (inactive)
C=CCC(OC(C)=O)[C@@H]1[C@@H](N(Cc2cccc3ccccc23)C(=O)c2ccc(-c3ccccc3)cc2)c2cc(OCCCO)ccc2N1C(=O)Cc1ccc2ccccc2c1 (stereo not given in full),-0.217,0.153,0.581,-1.54,-0.729,1.9,-0.407 (inactive),-0.342,0.164,0.706 (inactive)
CCCCC(O)C1C=CC2C(=O)N(c3ccccc3)C(=O)C2N1Nc1ccc(C#N)cc1 (stereo not given),0.233,0.15,1.2,0.105,0.0528,-0.622,-1.19 (inactive),-0.0799,-0.0525,-0.151 (inactive)
C=C(/C(=C/C[C@@H](OC(C)=O)c1cccc(OCCO)c1)c1cnc2ccccc2c1)C(C)C,0.295,1.53,0.224,-1.07,-1.97,-1.63,-0.436 (inactive),-0.533,0.581,-0.322 (inactive)
NC(=O)NCC#Cc1ccc2c(c1)[C@]1(C(=O)N2)[C@H](c2ccc(OCCO)cc2)N2[C@H](c3ccccc3)[C@H](c3ccccc3)OC(=O)[C@H]2[C@@H]1C(=O)NC[C@H](O)c1ccccc1,0.192,0.326,0.013,0.405,0.847,-1.4,-0.0754 (inactive),-0.538,0.207,0.401 (inactive)
O=C1O[C@@H](c2ccccc2)[C@@H](c2ccccc2)N2[C@@H](c3ccc(OCCO)cc3)[C@]3(C(=O)Nc4ccc(C#CCCO)cc43)[C@@H](C(=O)O)[C@H]12,1.35,-0.997,0.831,0.942,0.926,-0.498,-0.382 (inactive),0.284,-0.811,-0.384 (inactive)
COc1ccc([Si](C)(C)[C@H]2[C@H](CCO)O[C@@]3(C(=O)N(Cc4ccc(NC(=O)[C@H](C)O)cc4)c4ccccc43)[C@@H]2C)cc1,-3.33,1.36,-4.58,-2.64,-4.47,-2.19,0.843 (inactive),-1.11,-2.31,-5.03 (inactive)
COCCOC(=O)N1C(=O)[C@@]2(c3cc(C#CCCO)ccc31)[C@H](C(N)=O)[C@H]1C(=O)O[C@H](c3ccccc3)[C@H](c3ccccc3)N1[C@@H]2c1ccccc1OCCO,-0.21,-0.0387,-0.16,-1.87,-2.92,-0.529,0.181 (inactive),-0.821,-1.47,-0.191 (inactive)
COc1ccc(C(O)C2C=CC3C(=O)N(c4ccccc4)C(=O)C3N2Nc2ccc([N+](=O)[O-])cc2)c2ccccc12 (stereo not given),-0.826,-1.07,-0.39,-0.517,-0.54,-2.27,-1.08 (inactive),-0.344,-1.32,0.604 (inactive)
O=C1[C@@H]2[C@@H](CC(COc3ccccc3)=C([C@H](O)CCc3ccccc3)[C@@H]2CO)C(=O)N1Cc1ccccc1,-0.137,-0.331,-1.32,-3.23,-3.48,0.325,-0.0321 (inactive),-1.04,-1.33,-0.833 (inactive)
CCOC(=O)C1=CC[C@@H](c2ccccc2)N(S(=O)(=O)c2ccc(C)cc2)[C@H]1c1ccccc1I,-0.855,-1.01,-0.47,-0.676,-0.965,1.5,-1.61 (inactive),1.14,-1.16,0.998 (inactive)
O=C1C2C=CC(C(O)c3ccc([N+](=O)[O-])cc3)N(Nc3ccccc3F)C2C(=O)N1c1ccccc1 (stereo not given),-0.353,-0.923,-1.16,0.375,-0.958,-1.5,-2.27 (inactive),-0.268,-0.127,-0.364 (inactive)
C=CC[C@]1(C(=O)NCC(O)CO)COC(c2ccc(OCCCO)cc2)=N1 (stereo not given in full),-0.188,-0.191,-0.323,-0.244,0.146,-0.512,-0.604 (inactive),0.00774,-0.307,-0.106 (inactive)
COC(=O)[C@@]1(Cc2ccccc2)[C@H]2c3cc(C(=O)N(C)C)n(Cc4ccc(C(F)(F)F)nc4)c3C[C@H]2CN1C(=O)c1ccccc1,-1.28,0.286,-0.628,-0.214,-0.559,1.71,-1.09 (inactive),-0.727,-0.79,0.22 (inactive)
